# Many of the other results were omitted from the sample, so hits are more common in it than they were.
# Gal4-VP16 FLuc: VP16 counterscreen qHTS for inhibitors of ROR gamma transcriptional activity; Potency, µM (highest dose often 53.6 µM), for the others: top-dose activity, negative = inhibition, hits mostly inhibitors; Drosophila S2 Gal4-VP16 UAS-luciferase, luminescence, 20 h; hit rate 3.5% among 310,000;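 note: Gal4-VP16 expression switched on by copper sulfate through the metallothionein promoter; potency is the fitted concentration of half-maximal effect; % is set by controls: 0 for no effect and ±100 for the full control effect; nearly all actives have a fitted effect of over 50% in size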
# RORgamma inh: qHTS for inhibitors of ROR gamma transcriptional activity. Drosophila S2 Gal4-RORgamma UAS-luciferase reporter, 20 h. Potency, µM (series often up to 53.6 µM), for the others: top-dose activity change, negative = inhibition, hits mostly inhibitors. hit rate 5.4% among 310,000. AID 2551, 2010; note: potency is the fitted concentration of half-maximal effect; % is set by controls: 0 for no effect and ±100 for the full control effect; nearly all actives have a fitted effect of over 60% in size
#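 In this cell-based reporter format, copper sulfate (700 uM final) drives Gal4–ROR gamma fusion expression from a metallothionein promoter in Drosophila Schneider cells; compounds preincubated 1 hr, reporter read after 20 hr at ambient temperature.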
# Giardia killer: Small Molecules that selectively kill Giardia lamblia: qHTS; Giardia lamblia trophozoite viability; activity change, % at 7.66 µM, hits read low; hit rate 0.15% among 340,000; AID 540267, 2011; in the data active = activity change below about -80%; inconclusive = between about -30% and that limit;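 note: parasites exposed to compound for two days anaerobically before the ATP read; % is set by controls: 0 for no effect and ±100 for the full control effect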
#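 Compounds were tested on trophozoites seeded at 100 cells/well and held 48 hrs at 37 deg C anaerobically. An ATP-based luminescent kit measured the remaining live cells.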
# ERG Ets-DNA blk: qHTS for Small Molecule Inhibitors of the ERG Ets/DNA interaction; Transcriptional regulator ERG (Homo sapiens), P11308; fluorescence polarization, His-ERG Ets domain / labelled DNA; Potency, µM (top dose mostly 76.9 µM), for the others: at the highest dose FP activity, negative = inhibition, usual class: inhibitors; hit rate 0.028% among 370,000; AID 624246, 2012; active = well fitted inhibition curve with a large enough effect in the polarisation, with a control signal flat; inconclusive = small, poorly fitted or top-dose-only effect, or effect the other way, or a change in a side signal; inactive = no such curve, though single readings can be large or run the other way; the % refers to the polarisation;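 note: polarization taken with two DNA probes labelled with fluorescein and Texas red; potency is the fitted concentration of half-maximal effect; % of control where 0% means no effect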
# Target sequence (P11308 whole entry, looked up, the tested form may be a part): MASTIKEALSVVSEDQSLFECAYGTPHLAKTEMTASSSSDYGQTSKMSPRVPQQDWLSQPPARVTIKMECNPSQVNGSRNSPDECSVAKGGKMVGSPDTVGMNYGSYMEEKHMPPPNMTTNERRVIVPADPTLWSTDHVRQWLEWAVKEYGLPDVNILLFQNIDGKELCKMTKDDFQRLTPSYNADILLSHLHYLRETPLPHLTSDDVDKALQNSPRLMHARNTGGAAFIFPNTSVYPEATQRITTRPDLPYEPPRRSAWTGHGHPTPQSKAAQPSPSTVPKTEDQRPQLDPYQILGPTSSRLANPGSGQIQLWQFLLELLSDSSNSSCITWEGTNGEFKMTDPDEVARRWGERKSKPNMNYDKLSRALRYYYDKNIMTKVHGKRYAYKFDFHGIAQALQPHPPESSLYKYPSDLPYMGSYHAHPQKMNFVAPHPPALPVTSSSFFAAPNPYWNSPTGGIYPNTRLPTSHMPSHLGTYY
#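 His-tagged ERG Ets domain (1 uM in the protein solution; 300mM KCl, 50mM Tris-HCl, 1mM EDTA, 1mM DTT, pH 7.5) received compound, then a probe mix of 5 nM fluorescein-DNA and 100nM Texas-615-DNA. Fluorescence polarization was read for both dyes.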
# a7 integrin act: qHTS for Activators of Integrin-Mediated Alleviation for Muscular Dystrophy; alpha7betagal myoblasts, beta-gal FDG fluorescence, 48 h; Potency, µM (highest dose often 38.3 µM), for inactives: at the top dose activation, hits mostly activators; hit rate 0.064% among 350,000;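 note: potency is the fitted concentration of half-maximal effect; 100% = response of the positive control SU9516; nearly all actives have a fitted effect of over 60% in size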
#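 Alpha7betagal+/- myoblasts (passage 13) were plated 16-24 hr, then exposed to compounds (1:260 dilution of DMSO stock) for 48 hours at 37C. After MPER lysis, β-galactosidase reporter activity was read as FDG fluorescence (ex 480/em 540) after 30 minutes.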
# * = called active by the depositor; ? = inconclusive; nt = no result given; [ ] = dose if it differs, or a comment. Unless noted, calls come from the whole dose curve; as a rule, active = well fitted curve in the direction sought with a large enough effect; inconclusive = small, poorly fitted or top-dose-only effect, or another doubt; inactive = no such curve, though single readings can be large; an effect the other way counts as inactive or inconclusive.
SMILES,Gal4-VP16 FLuc,RORgamma inh,Giardia killer,ERG Ets-DNA blk,a7 integrin act
COC(=O)C1=C[C@@H](C(=O)OC)C2C3=C(C(=O)[C@]2(C)NC(=O)c2ccccc2)[C@H](C)n2c(=O)n(-c4ccccc4)c(=O)n2[C@@H]3C1 (some centres undefined),-10%,-21%,14,nt,nt
CC(NC(=S)Nc1ccc(Cl)cc1Cl)C(c1cccs1)N1CCCC1 (centres undefined),?,11µM*,-29,-3%,-2%
Cc1cc(NC(c2cccnc2)c2ccc3cccnc3c2O)no1 (centres undefined),6.3µM*,4µM*,-2,-1%,-15%
CC(=O)N/N=C/c1c(C)[nH]n(-c2ccccc2)c1=O,11µM*,5µM*,5,4%,-16%
OC(CNCCC1C=Nc2ccccc21)Cn1c2ccc(Cl)cc2c2cc(Cl)ccc21 (centres undefined),13µM*,?,-14,4%,-69%
Cc1nc2ccc(NC(=S)NC3CCCCC3)cc2nc1C,-7%[10 µM],5µM*,-7,-9%,-13%
CC(C)C1NC(=S)N(Cc2ccccc2)C1=O (centres undefined),?,?,19,?,17%
Cc1cc(C)n2nc(SCC(=O)c3cc(C)n(-c4cc(C)on4)c3C)nc2n1,4µM*,-5%,-2,1%,-11%
CCOc1ccccc1NC(=S)NCc1ccccc1,8.9µM*,7.1µM*,-5,-1%,-33%
Cn1nc(CC(=O)N2CCN(c3ccccc3)CC2)c2ccccc2c1=O,-7%,-20%,-2,2%,10%
CCCOc1nc(SCCC)nc2c1cnn2-c1ccccc1,20%,-3%,1,3%,11µM*
C=CCN(C)NC(=S)Nc1ccccc1,10µM*,5µM*,-4,-3%,1%
COc1ccc2c(-c3ccccc3)cc(=S)[nH]c2c1,?,1µM*,-4,-24%,-6%
Cc1cccn2c(=O)nc(SCC(=O)Nc3ccc4c(c3)OCCO4)nc12,nt,nt,-2,-8%,-2%
COc1cc(O)cc(/C=C/c2ccccc2)c1,?,24%,1,14%,8%
COc1ccc(Nc2c(-c3ccc(C)o3)nc3cc(C)ccn23)cc1,nt,nt,nt,3%,nt
Cc1ccc2oc(C(=O)N(Cc3sccc3C)C3CCS(=O)(=O)C3)c(C)c2c1 (centres undefined),nt,nt,nt,12%,nt
O=C1CCCC=C1[C@H](O)CCCCBr,12%[10 µM],-4%[10 µM],nt,nt,nt
COc1ccc(C)cc1NC(=O)C1CCC(CNS(=O)(=O)c2ccc3c(c2)CCCC(=O)N3)CC1 (centres undefined),nt,nt,nt,0%,nt
CC(C)(C)NC(=O)C(c1ccccc1)N(C(=O)CNC(=O)c1cccs1)c1cccnc1 (centres undefined),10%,3%,-3,-4%,-17%
CCOc1ccc(Nc2nc(N)nc(CN3CCN(c4ccccc4F)CC3)n2)cc1,-5%,11µM*,-25,-7%,14%
Cc1ccc(NC(=S)NCc2ccc(F)cc2)cc1,nt,nt,13,5%,0%
COc1cccc(C2CC(=O)Nc3c2c(=O)nc2c(C)cccn32)c1OC (centres undefined),nt,nt,nt,2%,nt
O=C(Nc1ccccc1C(=O)OCc1cc(=O)n2c3c(sc2n1)CCCC3)c1ccc(F)cc1,nt,nt,nt,2%,nt
Cc1cc(C)nc(SCC(=O)Nc2nc(-c3ccccc3)c(-c3ccccc3)o2)n1,20µM*,11µM*,0,-11%,2%
SMILES,Gal4-VP16 FLuc,RORgamma inh,Giardia killer,ERG Ets-DNA blk,a7 integrin act
CCOc1ccc(C(=O)NCc2ccco2)cc1OC,-25%,?,1,-2%,?
O=C(N/N=C/c1cc(Br)cc(Cl)c1O)c1ccc2c(c1)OCO2,nt,nt,6,0%,-49%
O=C(N/N=C/c1ccc(N2CCOCC2)o1)c1cccc(C(F)(F)F)c1,4µM*,6.3µM*,-5,-6%,0%
O=[N+]([O-])c1ccc2c(c1Nc1ccccc1Cl)=NC1(CCCCC1)N=2,3%,-11%,-9,3%,0%
Cc1cc(C(=O)N=Nc2c(O)n(C(C)C)c3ccccc23)n[nH]1,?,11µM*,11,-14%,0%
Cc1cccc(NC(=S)N/N=C/c2cccc([N+](=O)[O-])c2)c1,-9%[0.365 µM],1.1µM*,0,-2%,3%
CCCCCNC(=O)c1c[nH]c2ccc(S(=O)(=O)N3CCC(C)CC3)cc2c1=O,nt,nt,nt,2%,nt
COc1ccc(OC)c(NC(=O)c2nc(SCc3ccccc3F)ncc2Cl)c1,nt,nt,nt,-1%,nt
CC(=O)c1ccc(C)cc1OC(=O)c1cccc(F)c1,1%,14%,-8,4%,-6%
CCOc1ccccc1/C=N/Nc1ccnc(=O)[nH]1,3%,-30%,-3,-3%,0%
CCN(Cc1ccccc1)S(=O)(=O)c1ccc(C(=O)Nc2nnc(-c3ccccc3OC)o2)cc1,0.35µM*,0.2µM*,0,-10%,-29%
CCOc1ccccc1N1CCN(C(=S)NC(=O)C23CC4CC(CC(C4)C2)C3)CC1,3.5µM*,3.5µM*,18,-12%,9%
CC1(C)CC2=C(CO1)C(=S)NC(c1ccccc1)N2CC1CCCO1 (centres undefined),?,16µM*,-16,-3%[15.4 µM],0%
CC/C(=N\NC(=O)c1c(-c2ccccc2)noc1C)c1ccc(C)o1,-11%,?,11,5%,-6%
NS(=O)(=O)c1ccc(O)c(NC(=O)c2ccc([N+](=O)[O-])cc2)c1,12%,27%,7,-8%,-12%
COC(=O)c1c(C)cc(C)n2c1nc1ccccc12,-6%,10µM*,-7,-1%,6%
O=C(Nc1nnc(C2=COCCO2)o1)c1cccc(Br)c1,0.5µM*,0.35µM*,-19,0%,17%
COc1ccc(-c2csc(NC(=O)c3ccccc3NS(=O)(=O)c3ccc(F)c(F)c3)n2)cc1,4µM*,5.6µM*,-22,4%,-71%
O=C(O)c1cc(/C=C/C(=O)c2cc(F)ccc2O)c2c(c1)COCO2,10µM*,13µM*,-25,11%,-3%
